Reference: the supplement of paper PMC12494721
Structures can show the parent of a compound that is named as a salt.

Tests used:
Conditions in all cases: incubation time: 27 h, anaerobic, 37 °C;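 for the amine columns active = adjusted P below 0.05 in both replicates with a change the same way and a mean fold change under 0.8 or over 1.25; inactive = the rest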
[1] = tested on: Clostridium sporogenes DSM 1664; assay: growth (OD595) fold change vs plate DMSO controls (fold change (ratio)); higher = more growth
How it was run: (§1)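 The measure reported is growth, taken as fold change against the median of DMSO controls on the same plate. Anaerobic mGAM cultures in 96-well plates (27 h, 37 °C) were read at 595 nm, blank-subtracted, corrected for compound background using 20 µM compound solutions in water, and multiplied by a calibration factor of 5 to give OD. Any fold change above 1.5 became NA, and 2 biological replicates were averaged.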

Escherichia coli IAI1 [2] = assay: as above
How it was run: as §1

[3] = tested on: Klebsiella aerogenes DSM 30053; assay: as above
How it was run: as §1

[4] = tested on: Ruminococcus gnavus DSM 108212; assay: as above
How it was run: as §1

[5] = tested on: Klebsiella aerogenes DSM 30053; assay: fold change of Histamine concentration vs plate DMSO controls (fold change (ratio)); higher = more amine produced, active = hit call of the paper (significant change in both replicates, either direction)
How it was run: (§2)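 In 80 µL wells, cultures of four gut bacterial strains in mGAM started at OD 0.1 before a 1:1 dilution and grew anaerobically at 37 °C for 27 h. Compounds were added to 20 µM final, except sweeteners at 50 µM final. After extraction of whole cultures with cold acetonitrile/methanol plus 0.1% formic acid and centrifugation, amines were measured by LC–triple-quadrupole MS in dynamic MRM mode against external calibration curves, with within-batch drift correction. Values give fold change over DMSO controls on the same plate, averaged across 2 biological replicates.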

[6] = tested on: Clostridium sporogenes DSM 1664; assay: fold change of Tryptamine concentration vs plate DMSO controls (fold change (ratio)); higher = more amine produced, active = hit call of the paper (significant change in both replicates, either direction)
How it was run: as §2

[7] = tested on: Ruminococcus gnavus DSM 108212; assay: as above
How it was run: as §2

Escherichia coli IAI1 [8] = assay: fold change of Putrescine concentration vs plate DMSO controls (fold change (ratio)); higher = more amine produced, active = hit call of the paper (significant change in both replicates, either direction)
How it was run: as §2

[9] = tested on: Klebsiella aerogenes DSM 30053; assay: as above
How it was run: as §2

Escherichia coli IAI1 [10] = assay: fold change of Cadaverine concentration vs plate DMSO controls (fold change (ratio)); higher = more amine produced, active = hit call of the paper (significant change in both replicates, either direction)
How it was run: as §2

[11] = tested on: Klebsiella aerogenes DSM 30053; assay: as above
How it was run: as §2

[12] = tested on: Ruminococcus gnavus DSM 108212; assay: fold change of 2-Phenylethylamine concentration vs plate DMSO controls (fold change (ratio)); higher = more amine produced, active = hit call of the paper (significant change in both replicates, either direction)
How it was run: as §2

COc1ccc(-c2cc(=O)c3c(O)cc(O[C@@H]4O[C@H](CO[C@@H]5O[C@@H](C)[C@H](O)[C@@H](O)[C@H]5O)[C@@H](O)[C@H](O)[C@H]4O)cc3o2)cc1O [Diosmin] (20 µM)
growth [1]: 1.12
growth (Escherichia coli IAI1 [2]): 0.976
growth [3]: 1.01
growth [4]: 1.1
fold change of Histamine concentration [5]: 0.924 (inactive)
fold change of Tryptamine concentration [6]: 0.985 (inactive)
fold change of Tryptamine concentration [7]: 0.97 (inactive)
fold change of Putrescine concentration (Escherichia coli IAI1 [8]): 0.961 (inactive)
fold change of Putrescine concentration [9]: 0.992 (inactive)
fold change of Cadaverine concentration (Escherichia coli IAI1 [10]): 0.971 (inactive)
fold change of Cadaverine concentration [11]: 1.02 (inactive)
fold change of 2-Phenylethylamine concentration [12]: 1 (inactive)

CC(=O)Nc1ccc(OC(=O)c2ccccc2O)cc1 [Acetaminosalol] (20 µM)
growth [1]: 0.904
growth (Escherichia coli IAI1 [2]): 0.977
growth [3]: 0.996
growth [4]: 0.994
fold change of Histamine concentration [5]: 0.933 (inactive)
fold change of Tryptamine concentration [6]: 1.06 (inactive)
fold change of Tryptamine concentration [7]: 0.928 (inactive)
fold change of Putrescine concentration (Escherichia coli IAI1 [8]): 1.01 (inactive)
fold change of Putrescine concentration [9]: 1.01 (inactive)
fold change of Cadaverine concentration (Escherichia coli IAI1 [10]): 1 (inactive)
fold change of Cadaverine concentration [11]: 0.999 (inactive)
fold change of 2-Phenylethylamine concentration [12]: 0.917 (inactive)

COc1cc(C)nc(-n2nc(C)cc2OC)n1 [Epirizole] (20 µM)
growth [1]: 0.918
growth (Escherichia coli IAI1 [2]): 0.98
growth [3]: 1
growth [4]: 0.89
fold change of Histamine concentration [5]: 1.02 (inactive)
fold change of Tryptamine concentration [6]: 1.04 (inactive)
fold change of Tryptamine concentration [7]: 0.971 (inactive)
fold change of Putrescine concentration (Escherichia coli IAI1 [8]): 0.949 (inactive)
fold change of Putrescine concentration [9]: 1.02 (inactive)
fold change of Cadaverine concentration (Escherichia coli IAI1 [10]): 1.01 (inactive)
fold change of Cadaverine concentration [11]: 1.02 (inactive)
fold change of 2-Phenylethylamine concentration [12]: 1.02 (inactive)

c1ccc(CN(CC2=NCCN2)c2ccccc2)cc1 [Antazoline hydrochloride] (20 µM)
growth [1]: 0.903
growth (Escherichia coli IAI1 [2]): 0.968
growth [3]: 0.958
growth [4]: 0.834
fold change of Histamine concentration [5]: 1.06 (inactive)
fold change of Tryptamine concentration [6]: 0.965 (inactive)
fold change of Tryptamine concentration [7]: 1.06 (inactive)
fold change of Putrescine concentration (Escherichia coli IAI1 [8]): 0.929 (inactive)
fold change of Putrescine concentration [9]: 1.01 (inactive)
fold change of Cadaverine concentration (Escherichia coli IAI1 [10]): 1.07 (inactive)
fold change of Cadaverine concentration [11]: 0.998 (inactive)
fold change of 2-Phenylethylamine concentration [12]: 1.08 (inactive)

CCOC(=O)c1ccc(OC(=O)CCCCCNC(=N)N)cc1 [Gabexate mesilate] (20 µM)
growth [1]: 1.07
growth (Escherichia coli IAI1 [2]): 1
growth [3]: 0.974
growth [4]: 1.02
fold change of Histamine concentration [5]: 0.978 (inactive)
fold change of Tryptamine concentration [6]: 0.953 (inactive)
fold change of Tryptamine concentration [7]: 0.865 (inactive)
fold change of Putrescine concentration (Escherichia coli IAI1 [8]): 1.01 (inactive)
fold change of Putrescine concentration [9]: 1.07 (inactive)
fold change of Cadaverine concentration (Escherichia coli IAI1 [10]): 0.998 (inactive)
fold change of Cadaverine concentration [11]: 1.04 (inactive)
fold change of 2-Phenylethylamine concentration [12]: 0.776 (inactive)

Cc1ccc(O)c([C@H](CCN(C(C)C)C(C)C)c2ccccc2)c1 [Tolterodine tartrate] (20 µM)
growth [1]: 0.996
growth (Escherichia coli IAI1 [2]): 1.24
growth [3]: 1.04
growth [4]: 1.14
fold change of Histamine concentration [5]: 0.956 (inactive)
fold change of Tryptamine concentration [6]: 1.01 (inactive)
fold change of Tryptamine concentration [7]: 0.997 (inactive)
fold change of Putrescine concentration (Escherichia coli IAI1 [8]): 1.27 (inactive)
fold change of Putrescine concentration [9]: 1.01 (inactive)
fold change of Cadaverine concentration (Escherichia coli IAI1 [10]): 0.926 (inactive)
fold change of Cadaverine concentration [11]: 1 (inactive)
fold change of 2-Phenylethylamine concentration [12]: 0.994 (inactive)

CC(C)NNC(=O)c1ccncc1 [Iproniazide phosphate] (20 µM)
growth [1]: 1.05
growth (Escherichia coli IAI1 [2]): 1.13
growth [3]: 1.09
growth [4]: 1.06
fold change of Histamine concentration [5]: 0.977 (inactive)
fold change of Tryptamine concentration [6]: 1.06 (inactive)
fold change of Tryptamine concentration [7]: 1 (inactive)
fold change of Putrescine concentration (Escherichia coli IAI1 [8]): 1.13 (inactive)
fold change of Putrescine concentration [9]: 1.01 (inactive)
fold change of Cadaverine concentration (Escherichia coli IAI1 [10]): 0.987 (inactive)
fold change of Cadaverine concentration [11]: 1 (inactive)
fold change of 2-Phenylethylamine concentration [12]: 0.994 (inactive)

CC(=O)OCC(=O)[C@@]1(O)CC[C@H]2[C@@H]3CCC4=CC(=O)C=C[C@]4(C)[C@@]3(F)[C@@H](O)C[C@@]21C [Isoflupredone acetate] (20 µM)
growth [1]: 0.985
growth (Escherichia coli IAI1 [2]): 1.02
growth [3]: 0.983
growth [4]: 1
fold change of Histamine concentration [5]: 1.09 (inactive)
fold change of Tryptamine concentration [6]: 1.03 (inactive)
fold change of Tryptamine concentration [7]: 1.1 (inactive)
fold change of Putrescine concentration (Escherichia coli IAI1 [8]): 1 (inactive)
fold change of Putrescine concentration [9]: 1.03 (inactive)
fold change of Cadaverine concentration (Escherichia coli IAI1 [10]): 0.988 (inactive)
fold change of Cadaverine concentration [11]: 1.11 (inactive)
fold change of 2-Phenylethylamine concentration [12]: 1.22 (inactive)

CNC(=O)OCc1cccc(COC(=O)NC)n1 [Pyricarbate] (20 µM)
growth [1]: 0.9
growth (Escherichia coli IAI1 [2]): 1.02
growth [3]: 1.03
growth [4]: 1.02
fold change of Histamine concentration [5]: 0.976 (inactive)
fold change of Tryptamine concentration [6]: 0.953 (inactive)
fold change of Tryptamine concentration [7]: 1.03 (inactive)
fold change of Putrescine concentration (Escherichia coli IAI1 [8]): 1.03 (inactive)
fold change of Putrescine concentration [9]: 0.995 (inactive)
fold change of Cadaverine concentration (Escherichia coli IAI1 [10]): 1.05 (inactive)
fold change of Cadaverine concentration [11]: 0.995 (inactive)
fold change of 2-Phenylethylamine concentration [12]: 1.06 (inactive)

N=C(NCCCCCCNC(=N)NC(=N)Nc1ccc(Cl)cc1)NC(=N)Nc1ccc(Cl)cc1 [Chlorhexidine] (20 µM)
growth [1]: 0.00305
growth (Escherichia coli IAI1 [2]): 0.885
growth [3]: 0.782
growth [4]: 0.0252
fold change of Histamine concentration [5]: 0.936 (inactive)
fold change of Tryptamine concentration [6]: 0.032 (active)
fold change of Tryptamine concentration [7]: 0.0867 (active)
fold change of Putrescine concentration (Escherichia coli IAI1 [8]): 0.641 (inactive)
fold change of Putrescine concentration [9]: 0.783 (inactive)
fold change of Cadaverine concentration (Escherichia coli IAI1 [10]): 1.98 (active)
fold change of Cadaverine concentration [11]: 1 (inactive)
fold change of 2-Phenylethylamine concentration [12]: 0.0518 (active)

CC(C)c1c(C(=O)Nc2ccccc2)c(-c2ccccc2)c(-c2ccc(F)cc2)n1CC[C@@H](O)C[C@@H](O)CC(=O)O [Atorvastatin] (20 µM)
growth [1]: 1.02
growth (Escherichia coli IAI1 [2]): 1.03
growth [3]: 1
growth [4]: 1.28
fold change of Histamine concentration [5]: 1.15 (inactive)
fold change of Tryptamine concentration [6]: 1.01 (inactive)
fold change of Tryptamine concentration [7]: 1 (inactive)
fold change of Putrescine concentration (Escherichia coli IAI1 [8]): 1.01 (inactive)
fold change of Putrescine concentration [9]: 1.02 (inactive)
fold change of Cadaverine concentration (Escherichia coli IAI1 [10]): 0.984 (inactive)
fold change of Cadaverine concentration [11]: 0.998 (inactive)
fold change of 2-Phenylethylamine concentration [12]: 1.02 (inactive)

CC(C)(Sc1cc(C(C)(C)C)c(O)c(C(C)(C)C)c1)Sc1cc(C(C)(C)C)c(O)c(C(C)(C)C)c1 [Probucol] (20 µM)
growth [1]: 1.03
growth (Escherichia coli IAI1 [2]): 1.06
growth [3]: 1.03
growth [4]: 1.15
fold change of Histamine concentration [5]: 0.921 (inactive)
fold change of Tryptamine concentration [6]: 1.02 (inactive)
fold change of Tryptamine concentration [7]: 1.01 (inactive)
fold change of Putrescine concentration (Escherichia coli IAI1 [8]): 1.04 (inactive)
fold change of Putrescine concentration [9]: 0.983 (inactive)
fold change of Cadaverine concentration (Escherichia coli IAI1 [10]): 0.921 (inactive)
fold change of Cadaverine concentration [11]: 1.01 (inactive)
fold change of 2-Phenylethylamine concentration [12]: 1.01 (inactive)
